# In PubChem BioAssay AID504810 (National Center for Advancing Translational Sciences (NCATS), 2011):
# Among all 330,000 compounds or so, about 670 (0.2%) were called active.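 How the source made its calls: active means activity change below a set negative limit, meaning inhibition stronger than a set level (cut at about -70% in these data); inconclusive means activity change between two set negative limits; inactive means the rest.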 Only a selection was taken, and actives are over-represented in it overall.
# Biological target: Thyrotropin receptor (Homo sapiens) (UniProt P16473)
# Sequence (P16473 whole entry, looked up): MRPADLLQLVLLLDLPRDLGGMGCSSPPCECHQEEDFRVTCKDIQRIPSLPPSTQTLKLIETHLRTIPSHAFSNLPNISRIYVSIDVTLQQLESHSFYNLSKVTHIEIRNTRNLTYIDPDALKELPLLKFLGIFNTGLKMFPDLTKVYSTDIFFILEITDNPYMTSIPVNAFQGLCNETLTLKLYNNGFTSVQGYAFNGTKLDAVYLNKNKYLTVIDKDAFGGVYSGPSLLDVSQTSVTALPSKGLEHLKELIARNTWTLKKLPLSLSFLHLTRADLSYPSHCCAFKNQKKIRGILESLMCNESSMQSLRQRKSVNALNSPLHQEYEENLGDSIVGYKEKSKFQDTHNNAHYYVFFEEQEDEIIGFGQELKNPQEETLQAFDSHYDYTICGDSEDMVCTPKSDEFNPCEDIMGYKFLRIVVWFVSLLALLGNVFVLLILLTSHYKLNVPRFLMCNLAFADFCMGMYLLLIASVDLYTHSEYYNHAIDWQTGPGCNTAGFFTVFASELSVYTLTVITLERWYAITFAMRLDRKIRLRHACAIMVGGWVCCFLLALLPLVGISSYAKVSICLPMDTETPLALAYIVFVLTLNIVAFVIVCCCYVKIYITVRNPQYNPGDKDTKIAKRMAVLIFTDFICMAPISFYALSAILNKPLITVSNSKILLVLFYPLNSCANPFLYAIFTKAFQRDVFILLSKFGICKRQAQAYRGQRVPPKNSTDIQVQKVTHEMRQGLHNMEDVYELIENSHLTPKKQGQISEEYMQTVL
# Assay: Antagonists of the Thyroid Stimulating Hormone Receptor: HTS campaign
# Details: TSHR-expressing cells, TSH-stimulated cAMP HTRF, 2 h; at 11.5 µM; hits give low values
# Summary of the method: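 Antagonism was scored as loss of TSH-driven cAMP in TSHR cells, stimulated with 4nM TSH (EC80) for 2 hours at 37 deg C and detected by homogeneous HTRF competition immunoassay.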
# On the % scale 0 is the no-effect control and ±100 the full control effect.
row,SMILES,"activity change, negative = inhibition"
1,[O-][n+]1onc2c1CCc1[nH]c(-c3ccccc3)nc1-2,-36.4% (inactive)
2,COc1ccc(/C=C/C(=O)OCC(=O)NC2CCCCCC2)cc1OC,-8.81% (inactive)
3,CS(=O)(=O)N(CC(=O)N/N=C/c1ccccn1)c1ccc(Oc2ccccc2)cc1,-9.31% (inactive)
4,Fc1ccc(-n2c(Cc3ccccc3)nnc2SCc2nc(-c3ccc(Cl)cc3)no2)cc1,7.8% (inactive)
5,O=c1ccc(-c2ccc(S(=O)(=O)Nc3ccccc3)o2)n[nH]1,14.7% (inactive)
6,O=C1C=C(c2cccc(Cl)c2O)C[C@@H](c2ccc(F)cc2)C1,-23% (inactive)
7,Cc1cc(NC(=O)CN2C(=O)NC(C)(CCc3ccccc3)C2=O)no1 (stereo not drawn),10.4% (inactive)
8,CC12CCC(C(=O)N(NC(=O)c3ccccc3O)C1=O)C2(C)C (stereo not drawn),68.7% (inactive)
9,Cc1ccc(S(=O)(=O)c2c[nH]c3ccc(Cl)cc3c2=O)cc1,-9.54% (inactive)
10,CC(Sc1nncs1)C(=O)NCc1ccc2c(c1)OCO2 (stereo not drawn),18.9% (inactive)
11,CC[C@]12c3[nH]c4ccc(Cl)cc4c3CCN1C(=O)[C@@H](CC(=O)NCCCOC)C[C@@H]2C(=O)N1CCN(C(=O)C2CC2)CC1,11.4% (inactive)
12,O=C(CN1C(=O)NC2(CCCCCC2)C1=O)Nc1ccc([N+](=O)[O-])cc1,0.839% (inactive)
13,CNC(=O)C1CCN(S(=O)(=O)c2c(C)noc2/C=C/c2cccc(C)c2)CC1,9.08% (inactive)
14,CCOCCCNC(=O)C(NC(=O)c1ccccc1O)c1ccccc1 (stereo not drawn),1.46% (inactive)
15,Nc1ccc(Nc2cc(O)c3ncccc3c2)cc1,-16% (inactive)
16,Cc1cc(C#N)c(SCC(N)=O)nc1-c1ccc(F)cc1,-75.8% (active)
17,COc1ccc(CC(=O)N/N=C/c2cc([N+](=O)[O-])cc(Br)c2O)cc1,1.63% (inactive)
18,CCOC(=O)NN1C(=O)c2ccccc2NC1c1ccccc1O (stereo not drawn),8.06% (inactive)
19,Cc1ccc(S(=O)(=O)N(C)c2ccc(OCC(=O)NC3=NCCS3)cc2)cc1,26.8% (inactive)
20,CC(C)c1ccc(NC(=S)NC2CC3C=CC2C3)cc1 (stereo not drawn),-4.5% (inactive)

row,SMILES,"activity change, negative = inhibition"
1,Cc1nc2ccccc2c(=O)n1NC(=O)c1ccc(Cl)c([N+](=O)[O-])c1,-24.1% (inactive)
2,Cc1csc(NC(=O)CSc2nc(=O)n(CCCN(C)C)c3c2CCC3)n1,-6.64% (inactive)
3,COc1ccc(-n2cnnc2SCC(=O)Nc2cccc([N+](=O)[O-])c2)cc1,-5.22% (inactive)
4,Nc1ncnc2c1c(I)cn2[C@@H]1C[C@H](N)[C@@H](O)[C@H]1O,-18% (inactive)
5,CCN(CC(=O)Nc1ccccc1C(F)(F)F)C(=O)CSCc1c(C)noc1C,4.59% (inactive)
6,Cc1sc2ncn(CC(=O)NCCCC(=O)NCc3ccc(F)cc3)c(=O)c2c1C,-97.7% (active)
7,CC1(C)CC(CCC(=O)Nc2ccccc2Cl)C(=O)O1 (stereo not drawn),13.5% (inactive)
8,COc1ccc(N2C(=O)NC(NS(=O)(=O)c3ccc(Cl)cc3)(C(F)(F)F)C2=O)cc1 (stereo not drawn),-105% (active)
9,CCn1nc(C(=O)NNC(=O)C2CSC3(C)CCC(=O)N23)c2ccccc2c1=O (stereo not drawn),6.6% (inactive)
10,CC(=O)N=c1ncn(CC(COC(C)=O)OC(C)=O)c2nc[nH]c12 (stereo not drawn),-10.8% (inactive)
11,O=C(CSc1nc(-c2ccccc2)cs1)Nc1cccc([N+](=O)[O-])c1,-78.8% (active)
12,Cc1cc(C)c2oc(C(=O)Nc3ccc(S(=O)(=O)Nc4nccc(C)n4)cc3)cc(=O)c2c1,-137% (active)
13,CCOC(=O)c1ccccc1NS(=O)(=O)c1c(C)nc2sccn2c1=O,3.11% (inactive)
14,CC(CCc1ccccc1)NCC(O)c1cccc([N+](=O)[O-])c1 (stereo not drawn),9.45% (inactive)
15,CCc1ccccc1NC(=O)CN(C)C(=O)COc1ccc(C)nc1[N+](=O)[O-],4.86% (inactive)
16,O=C(CN1C(=O)CSC1=O)N1CCCC(Nc2ccc(F)cc2)C1 (stereo not drawn),-1.23% (inactive)
17,N=C1C(c2nc3ccccc3s2)=C(O)CN1NC(=O)c1ccc([N+](=O)[O-])cc1,-1.44% (inactive)
18,O=C(CNC(=O)c1cc(=O)[nH]c2ccccc12)Nc1ccc(F)c(F)c1,1.67% (inactive)
19,COc1ccccc1C(=O)NCCC(=O)N(C)Cc1cccnc1,9.57% (inactive)
20,C1CC1Cc1noc(CN2CCN(CC3CC3)CC2)n1,3.76% (inactive)

row,SMILES,"activity change, negative = inhibition"
1,CC(=O)c1nn(-c2cccc(Br)c2)cc1C(=O)c1cccc2ccccc12,7.96% (inactive)
2,CCOc1ccc(N(CC(=O)NCCc2ccc(F)cc2)S(=O)(=O)c2ccccc2)cc1,-7.25% (inactive)
3,Cc1ccc(Nc2nc(N)nc(CN3CCN(Cc4ccccc4)CC3)n2)cc1Cl,5.19% (inactive)
4,COc1ccc(S(=O)(=O)N2CCN(C)CC2)c(C)c1,-0.476% (inactive)
5,CC/C(=N/Nc1ccccc1)c1cnnc(SC)n1,-5.85% (inactive)
6,CCCCN(C(=O)c1ccc2ccccc2c1)c1c(N)n(CCCC)c(=O)[nH]c1=O,-8.5% (inactive)
7,O=C(NNC(=O)c1cc(-c2ccccc2Cl)nc2ccccc12)c1csc(N2CCOCC2)n1,0.138% (inactive)
8,CC(NC(=O)c1cc(=O)[nH]c2ccccc12)c1ccc(F)cc1F (stereo not drawn),-93% (active)
9,Cc1cccc(NC(=O)c2ccc(S(=O)(=O)N(C)c3ccccc3)cc2)n1,-19.5% (inactive)
10,C=CCn1c(SCc2ccc(C(=O)NCCO)cc2)nc2ccccc2c1=O,-4.95% (inactive)
11,Cn1c2cc(B(O)O)sc2c2cnn(Cc3ccccc3F)c(=O)c21,-27.6% (inactive)
12,O=C1NC2(CCCCCC2)C(=O)N1CCS(=O)(=O)Oc1ccccc1,-2.81% (inactive)
13,COc1ccc(CCNC2=CC(=O)CC(C)(C)C2)cc1,-4.33% (inactive)
14,COc1cc(NC(=O)c2ccccc2NS(=O)(=O)c2ccc(Cl)s2)cc(OC)c1,-75.8% (active)
15,COc1ccc(N(CC(=O)NCc2ccc(F)cc2)C(=O)CCC(=O)Nc2nccs2)cc1,-77.8% (active)
16,CCN(Cc1ccccc1)C(=O)Cc1ccc(OC)c(S(=O)(=O)N2CCOCC2)c1,0.0578% (inactive)
17,O=C1CCC(C(=O)N2CCCCO2)CN1Cc1cccc(C(F)(F)F)c1 (stereo not drawn),15.4% (inactive)
18,CCOc1ccc(N(CC(=O)NC2CCCCCC2)S(=O)(=O)c2c(C)[nH]c(=O)[nH]c2=O)cc1,-10.6% (inactive)
